CBX7 AlphaScr – CBX7 chromodomain binding inhibitors, primary screen, biochemical, AlphaScreen | Chromobox protein homolog 7 (Homo sapiens), O95931 | AlphaScreen His6-CBX7 / biotin-H3K27me3 peptide binding; active compounds read low | 1.1% of 66,000 active | normalised signal (fraction of DMSO) (no concentration beside the values); in the data active = normalised signal below about 0.5
Target sequence (O95931 whole entry, looked up): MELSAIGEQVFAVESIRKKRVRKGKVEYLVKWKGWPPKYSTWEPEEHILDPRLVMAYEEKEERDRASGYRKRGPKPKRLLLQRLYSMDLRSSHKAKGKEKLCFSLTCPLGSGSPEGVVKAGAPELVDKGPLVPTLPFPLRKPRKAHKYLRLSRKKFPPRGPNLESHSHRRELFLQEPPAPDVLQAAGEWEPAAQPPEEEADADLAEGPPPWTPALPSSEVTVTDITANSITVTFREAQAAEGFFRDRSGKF
Hits are given with their value; 0 = inactive. Shown is part of a subset that was picked to be rich in hits.

SMILES	CBX7 AlphaScr
CCCCOc1ccc(C2SCC(=O)Nc3c2c(=O)[nH]n3C(C)C)cc1 (centres undefined)	0
COc1ccc2[nH]c(C)c(CCNCC(C)(C)C)c2c1	0
COc1ccc(C2SCC(=O)Nc3c2c(C)nn3-c2ccccc2)cc1 (centres undefined)	0
CN1CC=C(c2noc(CCC(=O)Nc3ccc(F)c(Cl)c3)n2)CC1	0
Cc1ccccc1-n1c(-c2cccnc2)nc2ccccc2c1=O	0
Cc1ccc(-n2nnnc2C2(NCCc3c(C)[nH]c4c(Cl)c(Cl)ccc34)CCCCC2)cc1	0
CCCCCC(C)C(C)c1cc(OC)c2c(c1)OC(C)(C)C1=C2CN(CC(N)=O)CC1 (centres undefined)	0.38
CNc1ccc(Br)cc1C(=O)c1ccccc1Cl	0
COc1ccc(CCNCc2ccccn2)cc1OC	0.27
O=c1cccc2n1CC1CC2CN(c2ccc3nnc(-c4ccccc4)n3n2)C1 (centres undefined)	0
CCOc1ccc(CN(CCc2ccc3c(c2)OCO3)Cc2ccccc2)cc1	0
O=c1c2ccccc2nc(-c2cccnc2)n1-c1ccc(Br)cn1	0
Cc1ccccc1-n1nnnc1C1(NCCc2c(C)[nH]c3ccccc23)CCCCC1	0.49
COc1ccc2[nH]c(C)c(CCNCc3cccc(C(F)(F)F)c3)c2c1	0.201
CCOC(=O)c1c(C)n(Cc2ccccc2)c2ccc(OCC(O)CN3CCN(CCO)CC3)cc12 (centres undefined)	0
COc1ccc2[nH]c(C)c(CCNCc3cccc(OC)c3OC)c2c1	0
COc1ccc(Cl)cc1-n1c(/C=C/c2cccc(F)c2)nc2ccccc2c1=O	0
CCOc1ccccc1CN(CCc1ccc2c(c1)OCO2)Cc1ccccc1OC	0
Cc1ccc(NC(=O)CN2C(=O)C(C)N=C(c3ccccc3F)c3cc(Cl)ccc32)cc1C (centres undefined)	0
COc1ccc(CCNC(=O)CN2C(=O)C(C)N=C(c3ccccc3)c3ccccc32)cc1OC (centres undefined)	0
COc1ccc2[nH]c(C)c(CCNCc3ncc[nH]3)c2c1	0.176
CCN(CC)C(=O)c1ccc(NC(=O)Cn2nc(-c3ccc(Cl)cc3)c3ccccc3c2=O)cc1	0
CC1N=C(c2ccccc2)c2cc(Cl)ccc2N(CC(=O)Nc2ccc(N(C)C)cc2)C1=O (centres undefined)	0
O=C(Cn1c[n+]([N-][N+](=O)[O-])cn1)Nc1ncc(Br)cc1Br	0
COc1ccc(OC)c(CNCCc2c(C)[nH]c3ccc(OC)cc23)c1	0
